Bioassay records from PubChem BioAssay.
EPAC2 ant val: validation of human EPAC2 antagonists | Potency, µM (titrated, usually from 112 µM), without a hit: top-dose activity, negative = inhibition, usual class: inhibitors | EPAC2 Rap1B BODIPY-GDP exchange, fluorescence | 16,000 compounds, 1.7% hits | AID 1645886 | Q8WZA2;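 further: 100% = activation by cAMP agonist control; nearly all actives have a fitted effect of over 40% in size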
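Fluorescent exchange read-out: 100 nM EPAC2 with 250 nM RAP1B–BODIPY-GDP and 50 uM GDP; BODIPY-GDP release lowers fluorescence. Read at 480/540 nm every 5 min for 30 min at room temperature; normalized to 6.5 mM cAMP.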
EPAC1 ag val: human EPAC1 agonism, validation. 16,000 compounds, 1% hits. Potency, µM, inactives show max response, positive = active, usual class: activators. EPAC1 Rap1b BODIPY-GDP exchange, fluorescence; further: nearly all actives have a fitted effect of over 70% in size
Target sequence (O95398 whole entry, looked up): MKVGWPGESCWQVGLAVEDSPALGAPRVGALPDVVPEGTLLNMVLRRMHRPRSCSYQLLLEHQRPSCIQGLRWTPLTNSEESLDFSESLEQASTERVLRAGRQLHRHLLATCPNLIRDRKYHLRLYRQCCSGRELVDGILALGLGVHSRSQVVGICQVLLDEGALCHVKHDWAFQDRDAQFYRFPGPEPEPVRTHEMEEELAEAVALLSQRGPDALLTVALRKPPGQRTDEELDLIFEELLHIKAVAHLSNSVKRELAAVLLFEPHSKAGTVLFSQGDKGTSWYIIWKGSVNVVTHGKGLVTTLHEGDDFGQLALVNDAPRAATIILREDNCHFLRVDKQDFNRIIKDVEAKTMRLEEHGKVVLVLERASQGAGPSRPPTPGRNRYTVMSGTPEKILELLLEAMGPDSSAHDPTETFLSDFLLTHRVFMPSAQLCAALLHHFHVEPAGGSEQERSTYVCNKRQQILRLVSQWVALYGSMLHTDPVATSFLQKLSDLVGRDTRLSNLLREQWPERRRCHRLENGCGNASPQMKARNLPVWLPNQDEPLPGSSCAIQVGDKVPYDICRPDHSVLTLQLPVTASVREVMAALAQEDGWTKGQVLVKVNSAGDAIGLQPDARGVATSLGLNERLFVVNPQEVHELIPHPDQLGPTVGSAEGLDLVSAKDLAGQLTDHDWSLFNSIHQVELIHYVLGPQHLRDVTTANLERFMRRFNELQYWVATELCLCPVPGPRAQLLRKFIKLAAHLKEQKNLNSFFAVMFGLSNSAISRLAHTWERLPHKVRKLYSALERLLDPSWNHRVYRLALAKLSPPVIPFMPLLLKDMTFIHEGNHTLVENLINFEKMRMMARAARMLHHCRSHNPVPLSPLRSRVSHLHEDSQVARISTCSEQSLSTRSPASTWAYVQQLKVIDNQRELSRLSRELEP
An asterisk follows results filed as active; ! = not active in a repeat; [ ] = another dose, or the depositor's remark. This is a sample that favours compounds with a hit; in the whole collection about 2.9% have one here. The call rests on the fitted dose curve; in most records, active means well fitted curve in the direction sought with a large enough effect; inconclusive means small, poorly fitted or top-dose-only effect, or another doubt; inactive means no such curve, though single readings can be large; an effect the other way counts as inactive or inconclusive. Unless noted, on the % scale 0 is the no-effect control and ±100 the full control effect; potency means the concentration at half of the fitted maximal effect.

Screening C=C1C[C@]23C[C@@]1(O)CC[C@H]2[C@@]12C=C[C@H](O)[C@@](C)(C(=O)O1)[C@H]2[C@@H]3C(=O)O returned EPAC2 ant val -43.0%[56.6 µM] and EPAC1 ag val 44.7µM*.
For CN(C)C(=O)c1ccc(-c2nc(N(C)Cc3ccco3)c3ccccc3n2)cc1 the results were EPAC2 ant val -21.0% and EPAC1 ag val inconclusive.
`COC(=O)c1c(OCc2cccnc2)cc(=O)n2c1CCN(Cc1cc3c(cc1Cl)OCO3)CC2` gave EPAC2 ant val -1.7% and EPAC1 ag val 3.0%.
O=c1c(-c2ccccc2)nc2cnc(Nc3ccccc3)nc2n1Cc1cccs1 was read as EPAC2 ant val 11.0% and EPAC1 ag val 112µM*.
`Cc1cccc(N(C)C(=S)Oc2ccc3ccccc3c2)c1` gave EPAC2 ant val -26.6%[56.6 µM] and EPAC1 ag val 112µM*!.
`COc1ccccc1-c1cc(N(C)Cc2ccco2)ncn1` gave EPAC2 ant val inconclusive and EPAC1 ag val -26.9%.
Screening CSc1ccccc1C(=O)NCc1nc(-c2cccc(NC(=O)c3ccoc3C)c2)oc1C returned EPAC2 ant val -26.5% and EPAC1 ag val 8.8%.
`c1ccc(C(NCc2cccnc2)(c2ccccc2)c2ccccc2)cc1` gave EPAC2 ant val 10µM* and EPAC1 ag val inconclusive.
C#CCN(Cc1nc(N2CCOCC2)c2ccc(Cl)cc2n1)Cc1ccco1 was read as EPAC2 ant val 50.1µM* and EPAC1 ag val 4.9%.
CC[C@@]1(O)C(=O)OCc2c1cc1n(c2=O)Cc2cc3c([N+](=O)[O-])cccc3nc2-1 was read as EPAC2 ant val -16.8% and EPAC1 ag val 6.2%.
Cc1cc2nc(N3CCCN(Cc4cccn4-c4ncccn4)CC3)nc(C)c2cc1C was read as EPAC2 ant val -20.1% and EPAC1 ag val 7.1%.
COCCn1c(=O)c(-c2cccs2)nc2cnc(N3CCOCC3)nc21 was read as EPAC2 ant val 15.3% and EPAC1 ag val 112µM*.
For CC(C)CC1C(=O)N2CCCC2C2(O)O[C@@](NC(=O)C3C=C4c5cccc6[nH]c(Br)c(c56)CC4N(C)C3)(C(C)C)C(=O)N12 (some centres not stated) the results were EPAC2 ant val -19.3% and EPAC1 ag val inconclusive.
COc1cc(-c2coc3cc(OCc4ccccc4)c(OC)c(O)c3c2=O)cc(O)c1OC was read as EPAC2 ant val -18.4% and EPAC1 ag val 112µM*.
For O=C(O)c1ccccc1Nc1cccc(C(F)(F)F)c1 the results were EPAC2 ant val 35.5µM*! and EPAC1 ag val -58.6%.
O=C[C@H](O)[C@@H](O)[C@@H](O)[C@H](O)CO was read as EPAC2 ant val -0.6% and EPAC1 ag val -41.9%.
Screening CC1CC(=O)NN=C1c1ccc(NCC(C)(C)NCC(O)COc2cc(Cl)ccc2C#N)cc1 (configuration not stated) returned EPAC2 ant val 5.5% and EPAC1 ag val inconclusive.
For CC(=O)N[C@@H](CSC/C=C(\C)CCC=C(C)C)C(=O)O the results were EPAC2 ant val -14.1%[11.4 µM] and EPAC1 ag val -7.8%.
CCCCCCCCCC[n+]1ccc(/C=C/c2c[nH]c3ccccc23)cc1 was read as EPAC2 ant val inactive and EPAC1 ag val 100µM*.
For CC(=O)O[C@H]1C[C@@H]2CC[C@@H]3[C@H](CC[C@@]4(C)[C@H]3C[C@H](N3CC[N+](C)(C)CC3)[C@@H]4OC(C)=O)[C@@]2(C)C[C@@H]1N1CC[N+](C)(C)CC1 the results were EPAC2 ant val 10.4% and EPAC1 ag val -8.4%.
Screening COc1cc(CNc2nc(C)c(-c3ccn(C4Cc5ccccc5C4)n3)s2)cc2c1OCO2 returned EPAC2 ant val -12.0% and EPAC1 ag val inconclusive.
COCCOC(=O)C1=C(C)NC(C)=C(C(=O)OC(C)C)[C@@H]1c1cccc([N+](=O)[O-])c1 was read as EPAC2 ant val 50.1µM* and EPAC1 ag val -0.4%.
`COC(=O)C1=C(C)NC(C)=C(C(=O)O[C@@H]2CCCN(Cc3ccccc3)C2)[C@@H]1c1cccc([N+](=O)[O-])c1` gave EPAC2 ant val -25.4% and EPAC1 ag val inconclusive.
For COCCn1c(=O)cnc2cnc(Oc3cccc(Cl)c3)nc21 the results were EPAC2 ant val -9.6% and EPAC1 ag val -13.7%.
Screening CN(Cc1ccco1)c1nc(-c2ccoc2)nc2ccccc12 returned EPAC2 ant val 25.1µM* and EPAC1 ag val inconclusive.
Screening COc1ccc2[nH]c(-c3ccccc3)c(CCNC(C)=O)c2c1 returned EPAC2 ant val inconclusive and EPAC1 ag val -2.6%.
For CC(=O)c1ccc(F)c(-c2cc(C)cc3c2OC(CNC(=O)c2csc(C)n2)C3)c1 (configuration not stated) the results were EPAC2 ant val -31.6% and EPAC1 ag val 8.3%.
For CCCCC[C@H](O)/C=C/[C@H]1[C@H](O)CC(=O)[C@@H]1CCCCCCC(=O)O the results were EPAC2 ant val 14.1µM*! and EPAC1 ag val -15.0%.
Screening Cc1nc2cnc(N(C)C)nc2n(Cc2cccs2)c1=O returned EPAC2 ant val -30.5% and EPAC1 ag val -14.3%.
Screening Cc1onc(-c2ccccc2)c1C(=O)NCCN1Cc2ccccc2OC(c2ccsc2)C1 (configuration not stated) returned EPAC2 ant val -21.6% and EPAC1 ag val -12.8%.
CC1c2ccccc2CN1NC(=O)c1ccc(Cl)c(S(N)(=O)=O)c1 (configuration not stated) was read as EPAC2 ant val -12.8% and EPAC1 ag val 5.3%.
`CCCCCCCCCCCCCCCC(=O)OC[C@H](O)[C@H]1OC(=O)C(O)=C1O` gave EPAC2 ant val 26.9% and EPAC1 ag val -2.9%.
`CC[C@H]1OC(=O)[C@H](C)[C@@H](O[C@H]2C[C@@](C)(OC)[C@@H](O)[C@H](C)O2)[C@H](C)[C@@H](O[C@@H]2O[C@H](C)C[C@H](N(C)C)[C@H]2O)[C@](C)(O)C[C@H](C)C(=NOCOCCOC)[C@H](C)[C@@H](O)[C@]1(C)O` gave EPAC2 ant val 13.6% and EPAC1 ag val 7.9%.
`C=C[C@](C)(O)CCC1C(=C)CC(OC(C)=O)C2C(C)(C)CCCC12C` (some centres not stated) gave EPAC2 ant val 10µM* and EPAC1 ag val -115.8%.
CC1=C(C(=O)OC(C)C)C(c2cccc([N+](=O)[O-])c2)C(C(=O)OC2CN(C(c3ccccc3)c3ccccc3)C2)=C(N)N1 (configuration not stated) was read as EPAC2 ant val 1.0% and EPAC1 ag val 100µM*.
Screening CCCCCCCC(=O)CC[C@@H]1[C@@H](C/C=C\CCCC(=O)OC(C)C)[C@@H](O)C[C@H]1O returned EPAC2 ant val inconclusive and EPAC1 ag val -216.4%.
Screening CC(c1ccc(N(C)C)cc1)c1ccnc2ccccc12 (configuration not stated) returned EPAC2 ant val -13.3% and EPAC1 ag val 112µM*.
For CN(C)c1ncc2nc(-c3cccs3)c(=O)n(CCC#N)c2n1 the results were EPAC2 ant val 112.9% and EPAC1 ag val 100µM*.
Screening CN(C)C(=O)[C@@H]1C[C@@H](Sc2nc3ccccc3[nH]2)CN1Cc1ccnc2ccccc12 returned EPAC2 ant val inconclusive and EPAC1 ag val -7.1%.
`c1ccc(Nc2nc(-c3ccc4c(c3)OCO4)nc3ccccc23)cc1` gave EPAC2 ant val -26.2% and EPAC1 ag val 100µM*.
For COc1cccc(Nc2ncc3nc(-c4cccs4)c(=O)n(Cc4cccs4)c3n2)c1 the results were EPAC2 ant val 4.1% and EPAC1 ag val inconclusive.
For Cc1noc(C)c1-c1nccc(N(C)Cc2ccco2)n1 the results were EPAC2 ant val -17.9% and EPAC1 ag val -2.2%.
O=C(NCC1(N2CCOCC2)CCCCC1)c1cnn(-c2nccc(-c3cccs3)n2)c1C1CC1 was read as EPAC2 ant val -32.3% and EPAC1 ag val 26.4%.
`CNc1nc(-c2ccc3c(c2)OCO3)nc2ccccc12` gave EPAC2 ant val -29.5% and EPAC1 ag val -20.5%.
For COc1ncc2ncc(=O)n(Cc3cccs3)c2n1 the results were EPAC2 ant val -21.3% and EPAC1 ag val 2.6%.
Screening CN1CCN(c2ncc3nc(-c4cccs4)c(=O)n(Cc4cccs4)c3n2)CC1 returned EPAC2 ant val 4.1% and EPAC1 ag val -12.1%.
